# High-throughput results: PubChem BioAssay, several laboratories
# SKN-1 inh: suppressors of acrylamide-induced Pgst-4::GFP reporter in worms, primary screen, SKN-1 inhibitor project, whole organism, uHTS, GFP/RFP fluorescence ratio, strain VP596; inhibition, % at 21.8 µM; actives 0.49% (n = 360,000); C. elegans VP596 Pgst-4::GFP/RFP ratio, 24 h; AID 624304, 2012;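 active means interference check ratio from 0.5 to 1.5 plus GFP to RFP signal ratio inhibition reaching or exceeding a fixed threshold, cut at about 30% in these data, passing the limit was not always enough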
# MEKK2mut PB1 HTS: MEK5 binding signal on mutant MEKK2 PB1, primary screen, biochemical, multiplex bead flow cytometry, Alexa488-MEK5; actives 0.35% (n = 290,000); Alexa488-MEK5 binding to MEKK2 mutant; percent response, % at 10 µM; AID 1530, 2009; in the data active means percent response above about 24%, passing the limit was not always enough
# MEKK3 PB1 HTS: modulators of MEKK3-MEK5 PB1 binding, primary screen, biochemical, wildtype MEKK3, multiplex bead flow cytometry, Alexa488-MEK5; Mitogen-activated protein kinase kinase kinase 3 (Homo sapiens), Q99759; bead-based flow cytometry, Alexa488-MEK5 binding to MEKK3; actives lie on both sides; 0 = blocked by unlabeled MEK5, 100 = vehicle; binding response (% of control), % at 10 µM; actives 1.4% (n = 290,000); AID 1529, 2009;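 active means binding response more than 3 SD above or below the average of its plate-row segment, actives on both sides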;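 further: Alexa488 bead fluorescence after subtracting the streptavidin-only scavenger bead signal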
# Target sequence (Q99759 whole entry, looked up): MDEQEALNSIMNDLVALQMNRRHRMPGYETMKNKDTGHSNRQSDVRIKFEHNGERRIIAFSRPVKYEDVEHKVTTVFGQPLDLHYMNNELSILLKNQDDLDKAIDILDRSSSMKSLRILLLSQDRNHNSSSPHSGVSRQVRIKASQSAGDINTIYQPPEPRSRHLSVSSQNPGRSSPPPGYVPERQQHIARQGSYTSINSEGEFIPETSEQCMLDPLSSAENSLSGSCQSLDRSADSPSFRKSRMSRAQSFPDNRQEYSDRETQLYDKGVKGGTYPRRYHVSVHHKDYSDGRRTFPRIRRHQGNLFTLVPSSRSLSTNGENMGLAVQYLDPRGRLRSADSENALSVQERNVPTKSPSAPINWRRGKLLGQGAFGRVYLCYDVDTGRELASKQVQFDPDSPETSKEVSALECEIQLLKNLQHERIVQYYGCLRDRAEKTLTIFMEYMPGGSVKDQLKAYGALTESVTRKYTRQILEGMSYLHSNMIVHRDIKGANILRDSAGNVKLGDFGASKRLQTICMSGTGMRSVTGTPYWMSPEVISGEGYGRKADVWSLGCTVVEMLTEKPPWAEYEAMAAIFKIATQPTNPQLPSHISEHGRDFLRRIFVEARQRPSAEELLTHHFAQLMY
# NRP1-CendR mod: modulators of CendR peptide binding to NRP-1, primary screen, biochemical, fluorescence polarization, uHTS; Neuropilin-1 (Homo sapiens), O14786; FAM-RPARPAR peptide binding to NRP-1; inhibition, % at 25 µM; actives 0.85% (n = 360,000); AID 602438, 2012;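 active means inhibition or corrected inhibition above about 18%, plus a signal ratio from 0.5 to 1.5, limit read from the data, passing the limit was not always enough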
# MEKK2 WT-MEK5: modulators of MEK5 binding to wildtype MEKK2, primary screen, biochemical, multiplex bead flow cytometry, Alexa488-MEK5. AID 1531, 2009. Mitogen-activated protein kinase kinase kinase 2 (Homo sapiens), Q9Y2U5. Alexa488-MEK5 binding to MEKK2 WT; actives lie on both sides. actives 1.1% (n = 290,000). binding response (% of control), % at 10 µM; in the data active means binding response below about 67% or above about 130%
# MEKK2wt confirm: modulators of MEK5 binding to wildtype MEKK2, confirmation, biochemical, single concentration, multiplex bead flow cytometry; Alexa488-MEK5 binding to MEKK2 WT; actives lie on both sides; shares compounds with MEKK3 PB1 HTS; binding response (% of control), % at 10 µM; actives 2.4% (n = 5,900); in the data active means binding response below about 16% or above about 210%; inactive means in between
# MEKK2mut-MEK5: mutant MEKK2 PB1-MEK5 binding signal retest – biochemical, single concentration, multiplex bead flow cytometry, confirmation; Alexa488-MEK5 binding to MEKK2 mutant; percent response, % at 10 µM; actives 2% (n = 5,900); shares compounds with MEKK3 PB1 HTS; in the data active means percent response mostly above about 71%, no sharp cut-off; inactive means mostly below about 38%;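 further: higher means compound restores mutant binding toward wildtype level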
# MEKK3-MEK5 inh: MEKK3 wild-type PB1 binding to MEK5, inhibitors, confirmation, biochemical, bead multiplex flow cytometry, single concentration, wildtype. shares compounds with MEKK3 PB1 HTS. Alexa488-MEK5 binding to MEKK3; stronger effect = lower value. binding response (% of control), % at 10 µM. actives 1.8% (n = 5,900). AID 1894, 2009;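 active means binding response below 72% of control, or above a set upper limit, though filed actives all read lower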;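 further: 100% = DMSO only wells and 0% = binding blocked by excess unlabeled MEK5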
# * marks the source's active call; other numbers are inactive results; x = not tested or not shown; [ ] = another dose, or the depositor's remark. Shown are actives, neighbours in structure and some others; about 3.2% of the full set was active somewhere.
SMILES,SKN-1 inh,MEKK2mut PB1 HTS,MEKK3 PB1 HTS,NRP1-CendR mod,MEKK2 WT-MEK5,MEKK2wt confirm,MEKK2mut-MEK5,MEKK3-MEK5 inh
COC(=O)c1c(NC(=O)COC(=O)c2ccc(O)cc2)sc2c1CCCCC2,3,3,99,-4,93,x,x,x
COc1ccc(NC(=O)Nc2nnc(-c3ccccc3SCc3ccccc3)s2)cc1,-4,6,122*,-7,106,90,1,99
COc1cccc(C2C(C(=O)c3cc4cccc(OC)c4o3)=C(O)C(=O)N2c2cc(C)on2)c1OC (stereo not drawn),-17,1,99,-2,94,x,x,x
c1ccc(-n2ncc3c(NCCN4CCCCC4)ncnc32)cc1,28,25*,104,0,113,122,11,104
OC(c1ccc(-c2ccccc2)cc1)c1ncc(-c2ccccc2)[nH]1 (stereo not drawn),8,x,x,-4,x,x,x,x
CC1(C(=O)NS(=O)(=O)c2ccccc2)CCN1C(=O)c1ccc(C2CCCCC2)cc1 (stereo not drawn),3,x,x,-3,x,x,x,x
Cc1ccccc1-c1nc(-c2cccnc2)no1,17,1,101,-10,100,x,x,x
C=CCN1C(=O)C(CC(=O)Nc2ccc(OCCC)cc2)N(CCCN2CCN(Cc3ccccc3)CC2)C1=S (stereo not drawn),0,42,111,5,183*,148,22,110
C=C1CCN(Cc2ccccc2)S(=O)(=O)c2ccccc21,2,2,94,-3,94,x,x,x
Cn1cc(C2CC(c3ccccc3)=NN2C(=O)c2ccccc2)c2ccccc21 (stereo not drawn),-1,-2,90,-2,97,x,x,x
Cc1ccc(S(=O)(=O)NC2c3cccc4cccc(c34)C2Sc2nc(C)cc(C)n2)cc1 (stereo not drawn),13,-1,103,9,98,x,x,x
S=C(Nc1cccc(Cl)c1)N(CCCN1CCCC1)Cc1cccn1Cc1ccc(Cl)cc1,4,8,105,-4,262*,221*,63,114
CC(=O)[C@]1(O)Cc2c(O)c3c(c(O)c2[C@@H](O[C@H]2C[C@H](N)[C@H](O)[C@H](C)O2)C1)C(=O)c1ccccc1C3=O,x,30*,105,x,25*,104,2,101
COC(=O)c1cccc(OCCCN2CCC(C(O)(c3ccccc3)c3ccccc3)CC2)c1,-9,x,x,-11,x,x,x,x
Cc1cc(NS(C)(=O)=O)c(=O)n(Cc2cccc(F)c2)c1,-3,8,98,-8,20*[inhibitor],102,-1,102
O=[N+]([O-])c1ccc(CN2CCN(c3ccccc3)CC2)o1,-20,16,122*,28*,128,103,4,104
CCOC(=O)c1c(C)[nH]c(=S)c(C#N)c1-c1ccc(OC)cc1,-5,5,122*,-2,108,98,0,101
COc1ccc2c(C)cc(SCC#N)nc2c1,13,38*,102,-46,58*[inhibitor],101,-8,103
CCCC(=O)N1N=C(c2ccccc2)CC1c1cn(C)c2ccccc12 (stereo not drawn),2,3,134*,-17,107,100,-4,100
Cc1nc2ccc(-c3nc4ccc(N)cc4[nH]3)cc2[nH]1,7,x,25*[inhibitor],3,x,104,12,98
NS(=O)(=O)c1ccc(Nc2ccc3nonc3c2[N+](=O)[O-])cc1,-3,2,133*,23,110,98,-4,100
Cc1ccc(NC(=O)C(=O)NCCOc2ccc(Cl)cc2)c(C)c1,2,0,128*,2,106,98,-1,102
COc1ccc2cc(C(=O)N3CCCCCC3)sc(=O)c2c1OC,14,8,102,6,102,x,x,x
CC(Sc1nn(-c2ccccc2)c(=S)s1)C(=O)NCC1CCCO1 (stereo not drawn),19,x,x,-8,x,x,x,x
O=C(CCn1c(=O)sc2ccccc21)Nc1nccs1,-10,1,104,14,105,x,x,x
SMILES,SKN-1 inh,MEKK2mut PB1 HTS,MEKK3 PB1 HTS,NRP1-CendR mod,MEKK2 WT-MEK5,MEKK2wt confirm,MEKK2mut-MEK5,MEKK3-MEK5 inh
N#Cc1nc(-c2ccccc2)oc1NCC1CCCO1 (stereo not drawn),-3,0,147*,1,112,92,-8,96
O=C(Cc1ccc(-n2c(=O)[nH]c3ccsc3c2=O)cc1)NCc1cccnc1,-5,1,139*,1,109,103,0,101
C[C@@H]1CN([C@@H](C)CO)C(=O)c2ccccc2-c2ccccc2CO[C@@H]1CN(C)S(=O)(=O)c1ccc(C(F)(F)F)cc1,-2,x,x,-6,x,x,x,x
O=C(C[n+]1cc(Br)cc2ccccc21)c1ccc(Br)cc1,7,-4,92,-30,81,x,x,x
CCN(CC)S(=O)(=O)c1cc(C(=O)Nc2ccccc2[N+](=O)[O-])ccc1Cl,13,-2,102,-6,98,x,x,x
CN(C)S(=O)(=O)c1ccc(C(=O)NCCC(=O)N2CCCC2)cc1,13,-7,102,5,103,x,x,x
COc1ccc(C2=NN(C(=O)CSc3nc4ccccc4s3)C(c3ccc(OC)cc3)C2)cc1 (stereo not drawn),21,0,148*,-6,99,87,-6,92
Cc1ccc2nc3c(c(N)c2c1)CCN3C,20,11,106,-1,113,x,x,x
Fc1ccc(CSc2nnc3ccc(-c4ccncc4)nn23)cc1,-8,190*,127,6,115,97,-2,101
CCc1ccccc1NC(=O)CN(C)C(=O)Cn1ncc(Cl)c(Cl)c1=O,18,1,133*,1,108,106,0,106
Cc1cc(OC(=O)Nc2ccccc2)ccc1Cl,21,x,x,4,x,x,x,x
CCCCCCCCCC(=O)N[C@@H]1c2cc(OC)c(OC)cc2C[C@H]1OCc1ccccc1,7,x,x,-14,x,x,x,x
COc1ccccc1N=NNc1ccc(S(=O)(=O)NC(C)=O)cc1,17,x,x,16,x,x,x,x
O=C(NCC1CCCCC1)C1(CC2CC(c3cccc(Br)c3)=NO2)CCNCC1 (stereo not drawn),-10,15,101,-1,145*,125,16,101
c1ccc(COc2ncnc3c2ncn3CCCNCc2ccc3c(c2)OCO3)cc1,18,x,x,10,x,x,x,x
